Results from PubChem BioAssay (EPA / NIEHS).
A structure can be active in one record and inactive in another. Activity calls are given as the source filed them. Rule for the calls: active = hit-call score of the fitted dose curve at least 0.9, where 1 is the maximum; inactive = score below 0.9.

The molecules below were run on Monokine induced gamma interferon (MIG), CXCL9 (gene 4283) (assay: BSK_BE3C_MIG: BioMAP Diversity Plus: BE3C Assay for Monokine induced gamma interferon (MIG) Biomarker Activity (AID 2283035)). Settings: primary human bronchial epithelial cells; actives raise or lower the signal.
Protocol: BSK_BE3C is a cell-based, multiplexed-readout assay that uses bronchial epithelial cell, a human lung primary cell, with measurements taken at 24 hours after chemical dosing in a 96-well plate.BSK_BE3C_MIG is an assay component measured in the BSK_BE3C assay. It measures MIG antibody related to regulation of gene expression using ELISA technology.Data from the assay component BSK_BE3C_MIG was analyzed into 1 assay endpoint. This assay endpoint, BSK_BE3C_MIG, was analyzed with bidirectional fitting relative to DMSO as the negative control and baseline of activity. Using a type of binding reporter, gain or loss-of-signal activity can be used to understand changes in the signaling as they relate to the gene CXCL9. Furthermore, this assay endpoint can be referred to as a primary readout, because this assay has produced multiple assay endpoints where this one serves a signaling function. To generalize the intended target to other relatable targets, this assay endpoint is annotated to the cytokine intended target family, where the subfamily is chemotactic factor.
The levels of cell surface (or secreted, indicated by the prefix "s") biomarker endpoints were measured by ELISA. Overt cytotoxicity to cells in confluent adherent cultures (all systems other than the BT system) was assessed by measuring total protein levels using sulforhodamine B (SRB) staining in parallel cultures at the time of biomarker measurements, indicated as SRB endpoints. For proliferation assays for adherent cell types, individual cell types are cultured at sub-confluence and relative cell numbers quantified by SRB staining at time points optimized for each system (48 h: 3C and CASM3C systems; 72 h: BT and HDF3CGF systems; 96 h: SAg system). SRB was performed by staining cells with 0.1% SRB after fixation with 10% TCA and reading wells at 560 nm.Viability and proliferation of PBMC (T cells) was quantified by Alamar Blue reduction for the SAg and BT systems. For PBMC viability (referred to as PBMC Cytotoxicity within the assay endpoint names), cells were plated (75,000/well in a 96-well plate) and then chemical samples added for 1 h before addition of activators, SEB and TSST-1 (20 ng/mL final concentration each). Cells were incubated for 90 h. Then, Alamar Blue (20 uL/well) (Invitrogen, Cat DAL1100) was added for 6 h, and the plates were read with a fluorescence microplate reader at 546/580 nm (excitation/emission). For PBMC proliferation, cells were plated and activated as above but incubated for only 16 h prior to addition of Alamar Blue. Plates were read after 6 h.

Compound | outcome | AC50
CC(C)OC(=O)Nc1cccc(Cl)c1 | inactive | 
CCOc1nc(NC)nc(NC(=O)NS(=O)(=O)c2ccccc2C(=O)OC)n1 | inactive | 
COP(=S)(OC)Oc1ccc(SC)c(C)c1 | inactive | 
ClC1C(Cl)C(Cl)C(Cl)C(Cl)C1Cl (stereo not given) | inactive | 
Oc1cc(Cl)ccc1Oc1ccc(Cl)cc1Cl |  | 36 µM (active) [middle of 4 runs]
OCCOc1ccccc1 | inactive | 
CC1(C)C(C=C(Cl)Cl)C1C(=O)OC(C#N)c1ccc(F)c(Oc2ccccc2)c1 (stereo not given) | inactive | 
O=C(Nc1ccccc1)Nc1cnns1 | inactive | 
Clc1ccccc1-c1nnc(-c2ccccc2Cl)nn1 | inactive | 
CCC(C)(NC(=O)c1cc(Cl)c(C)c(Cl)c1)C(=O)CCl (stereo not given) |  | 32.8 µM (active)
O=S(=O)(O)C(F)(F)C(F)(F)C(F)(F)C(F)(F)C(F)(F)C(F)(F)C(F)(F)C(F)(F)F | inactive | 43.3 µM (active) [middle of 4 runs]
CCN(CC)C(=O)SCc1ccc(Cl)cc1 | inactive | 
O=[N+]([O-])c1c(Cl)c(Cl)c(Cl)c(Cl)c1Cl | inactive | 
COc1cc(OC)nc(NC(=O)NS(=O)(=O)c2cc(NC=O)ccc2C(=O)N(C)C)n1 | inactive | 
CCOC1Oc2ccc(OS(C)(=O)=O)cc2C1(C)C (stereo not given) | inactive | 
CCC(C)(C)C(=O)OC1=C(c2ccc(Cl)cc2Cl)C(=O)OC12CCCCC2 |  | 34.2 µM (active)
CCc1ccc(C(=O)NN(C(=O)c2cc(C)cc(C)c2)C(C)(C)C)cc1 | inactive | 
COc1nn(CSP(=S)(OC)OC)c(=O)s1 | inactive | 
[2H]C1([2H])[n+]2ccccc2-c2cccc[n+]2C1([2H])[2H] | inactive | 
O=S1OCC2C(CO1)C1(Cl)C(Cl)=C(Cl)C2(Cl)C1(Cl)Cl (stereo not given) |  | 34.4 µM (active)

Compound | outcome | AC50
O=C(O)CCCOc1ccc(Cl)cc1Cl | inactive | 
N#Cc1c(Cl)c(Cl)c(Cl)c(C#N)c1Cl |  | 3.01 µM (active)
Cc1cc(C)nc(NC(=O)NS(=O)(=O)c2ccccc2C(=O)OC2COC2)n1 | inactive | 
CC(C)N(C(=O)COc1nnc(C(F)(F)F)s1)c1ccc(F)cc1 | inactive | 
CCS(=O)(=O)c1cccnc1S(=O)(=O)NC(=O)Nc1nc(OC)cc(OC)n1 | inactive | 
CC1(c2ccc(Oc3ccccc3)cc2)OC(=O)N(Nc2ccccc2)C1=O (stereo not given) | inactive | 
CCCN(CCOc1c(Cl)cc(Cl)cc1Cl)C(=O)n1ccnc1 | inactive | 
O=C(NC(=O)c1c(F)cccc1F)Nc1ccc(OC(F)(F)C(F)OC(F)(F)F)c(Cl)c1 (stereo not given) | inactive | 
CC(C)(C)C(O)C(Oc1ccc(Cl)cc1)n1cncn1 (stereo not given) | inactive | 
COC(=O)c1ccccc1S(=O)(=O)NC(=O)N(C)c1nc(C)nc(OC)n1 | inactive | 
C#CCN1C(=O)COc2cc(F)c(N3C(=O)C4=C(CCCC4)C3=O)cc21 | inactive | 
Oc1ccc(Cl)cc1Cc1ccccc1 |  | 37.3 µM (active) [middle of 7 runs]
COC(=O)c1ccccc1CS(=O)(=O)NC(=O)Nc1nc(OC)cc(OC)n1 | inactive | 
CNC(=O)Oc1cccc(N=CN(C)C)c1 | inactive | 
COP(=S)(OC)Oc1ccc([N+](=O)[O-])cc1 | inactive | 
C[C@H]1[C@H](c2ccc(Cl)cc2)SC(=O)N1C(=O)NC1CCCCC1 | inactive | 
CCC(C)Nc1c([N+](=O)[O-])cc(C(C)(C)C)cc1[N+](=O)[O-] (stereo not given) | inactive | 
CC(C)(C)C(O)/C(=C\c1ccc(Cl)cc1Cl)n1cncn1 (stereo not given) |  | 35.1 µM (active)
COP(=O)(OC)OC=C(Cl)Cl | inactive | 
